Source: PubChem BioAssay (Tox21)
Active and inactive are the calls of the source. Where a call stands in place of a potency, no number is given. Calls come from the whole dose curve.

Molecular target: Acetylcholinesterase (Homo sapiens) (UniProt P22303)
Experiment: Acetylcholinesterase (AChE) small molecule antagonists: enzyme-based qHTS assay with human liver microsomes (AID 1347399); note: nearly all actives have a fitted effect of over 60% in size
Conditions: Potency: qHTS inhibition; outcome: qHTS inhibition; series mostly up to 115 µM
Text: National Center for Advancing Translational Sciences [NCATS]
Division of Preclinical Innovation [DPI]
U.S. Environmental Protection Agency [EPA]
National Institutes of Environmental Health Sciences [NIEHS]
National Toxicology Program [NTP]
U.S. Food and Drug Administration [FDA]
Acetylcholinesterase (AChE) is the primary cholinesterase in the body that hydrolyzes a key neurotransmitter, acetylcholine. Inhibition of AChE activity can lead to neurotoxicity. The known inhibitors include organophosphorous pesticides (OP), chemical warfare agents, drugs, and various phytochemicals. Some compounds like OP compounds may need metabolic activation to be active AChE inhibitors. The cytochrome P450 (CYP) superfamily in the human microsomes is responsible for the metabolism of various endogenous and exogenous compounds.
An enzyme-based assay with the recombinant human AChE, human liver microsomes and Amplite Colormetric acetylcholinesterase assay kit (AAT Bioquest, Sunnyvale, CA) was used to evaluate compounds in the Tox21 10K library that need metabolic activation for AChE inhibition. The assay uses 5, 5-dithiobis-(2-nitrobenzoic acid) (DTNB) to quantify the thiocholine produced from the hydrolysis of acetylthiocholine by AChE.
Tox21 Assay Protocol Summary:
For the enzyme-based AChE assay with microsomes addition, a mixture of human AChE (50 mU/mL) and human liver microsomes (0.25 mg/mL, final concentration) in 3 uL/well was dispensed into black, clear-bottom 1536-well plates using a Multidrop Combi dispenser (Thermo Scientific, MA). Then, 23 nL of compound or DMSO (vehicle control) was transferred into the assay plates by a Pintool Station (Wako Automation, CA). Following compound addition, 1 uL of NADPH (0.25 mg/mL, final concentration) was transferred to the assay plate by a Flying Reagent Dispenser (Beckman Coulter, CA). The plates were incubated for 30 min at 37 C and 5% CO2, followed by the addition of 4 uL of colorimetric detection cocktail solution (DTNB, acetylthiocholine) into each well using a Flying Reagent Dispenser (Beckman Coulter, CA) and then 10 min incubation at room temperature.

Sequence of Acetylcholinesterase (Homo sapiens) (P22303 whole entry, looked up): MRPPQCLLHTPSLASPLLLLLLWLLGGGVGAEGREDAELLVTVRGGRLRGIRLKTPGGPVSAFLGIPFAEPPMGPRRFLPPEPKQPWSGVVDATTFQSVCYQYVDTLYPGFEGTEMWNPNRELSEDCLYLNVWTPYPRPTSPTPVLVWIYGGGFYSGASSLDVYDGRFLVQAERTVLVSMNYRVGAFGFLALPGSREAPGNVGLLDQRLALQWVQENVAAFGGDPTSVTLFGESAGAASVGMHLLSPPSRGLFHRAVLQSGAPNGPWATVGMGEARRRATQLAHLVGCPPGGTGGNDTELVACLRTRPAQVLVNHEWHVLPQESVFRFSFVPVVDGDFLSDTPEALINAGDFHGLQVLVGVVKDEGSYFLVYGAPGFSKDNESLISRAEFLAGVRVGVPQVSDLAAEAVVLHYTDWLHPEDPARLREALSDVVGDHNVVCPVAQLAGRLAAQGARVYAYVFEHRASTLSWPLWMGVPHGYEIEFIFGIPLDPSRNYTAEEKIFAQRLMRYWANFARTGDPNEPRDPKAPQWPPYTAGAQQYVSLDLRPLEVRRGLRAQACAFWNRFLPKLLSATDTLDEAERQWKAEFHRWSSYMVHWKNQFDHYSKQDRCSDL

Compound | Potency | activity change, negative = inhibition
CCc1ccc(C(c2ccc(CC)cc2)C(Cl)Cl)cc1 | inactive | –
C/C(CC(C)C)=N\O | inactive | –
O=C1CCC(=O)O1 | inactive | –
CC(=O)OC/C=C(\C)CCC=C(C)C | inactive | –
CCNc1cc(O)ccc1C | inactive | –
Oc1ccc(Cl)c2cccnc12 | inactive | –
CC(=O)Nc1ccc(CC(=O)O)cc1 | inactive | –
CS(=O)(=O)c1ccc([C@@H](O)[C@@H](CO)NC(=O)C(Cl)Cl)cc1 | inactive | –
C[C@@H]1CN(c2c(F)c(N)c3c(=O)c(C(=O)O)cn(C4CC4)c3c2F)C[C@H](C)N1 | – | 0.841% [at 23.6 µM] (inactive)
CC1(C)S[C@@H]2[C@H](NC(=O)COc3ccccc3)C(=O)N2[C@H]1C(=O)O | inactive | –
CC(=O)Nc1ccc(S(=O)(=O)Nc2ccc([N+](=O)[O-])cc2)cc1 | inactive | –
CC1CC(O)CC(C)(C)C1 (stereo not given) | inactive | –
CC(CC(C)(C)C)CC(C)(C)CC(C)(C)C (stereo not given) | inactive | –
OCc1ccccc1O | inactive | –
C[C@@H](Oc1ccc(CNC(=O)c2cccnc2Oc2ccc3c(c2)OCO3)c(F)c1)C(=O)O | inactive | –
Nc1ccc(Cl)cc1Cl | inactive | –
O=C(CCCCC(=O)Nc1c(I)cc(I)c(C(=O)O)c1I)Nc1c(I)cc(I)c(C(=O)O)c1I | inactive | –
O=C(c1ccc(Cl)cc1)c1ccc(Cl)cc1 | inactive | –
Cc1ccc(S(=O)(=O)NC(=O)NC2CCCCCCC2)cc1 | inactive | –
C=C(C)C(=O)OCc1ccccc1 | inactive | –

Compound | Potency | activity change, negative = inhibition
CCN1CN(CC)CN(CC)C1 | inactive | –
C=C(C)C(=O)OCCOCCOCCOC(=O)C(=C)C | inactive | –
CN(C)c1ccc(C(=C2C=CC(=[N+](C)C)C=C2)c2ccc(N(C)C)cc2)cc1 | inactive | –
CCCC(CC)c1ccccc1 (stereo not given) | inactive | –
C/C=C/C=C/CCCCCCCO | inactive | –
C=C/C=C/C=C/CCCCC | – | -1.78% [at 23.6 µM] (inactive)
CSc1nnc(C(C)(C)C)c(=O)[nH]1 | inactive | –
CCNC(=O)/C=C/c1cccc(Br)c1 | inactive | –
Cc1cc(CCC(=O)OCCOCCOCCOC(=O)CCc2cc(C)c(O)c(C(C)(C)C)c2)cc(C(C)(C)C)c1O | inactive | –
O=C(Nc1ccccc1)Nc1ccccc1 | inactive | –
Cc1cccc(Oc2ccccc2)c1 | inactive | –
C[C@@H]1C[C@H]2O[C@@]3(O[C@@H]2C(C)(C)O)[C@H](O)[C@@]2(C)[C@@H]4CC[C@H]5C(C)(C)[C@@H](O[C@@H]6OC[C@@H](O)[C@H](O)[C@H]6O)CC[C@@]56C[C@@]46CC[C@]2(C)[C@@H]13 | inactive | –
CCCCCCCCCCCCCC[n+]1ccccc1 | inactive | –
O=C(Cl)c1c(Cl)cccc1Cl | inactive | –
CCCCCCCCCCCCCCC(=O)O | inactive | –
CC(O)COc1ccccc1 (stereo not given) | inactive | –
CC(=O)CC(C)=O | inactive | –
CC1(C)NC(=O)NC1=O | inactive | –
CC(C)(N)C#N | inactive | –
CCc1ccc(CCOc2ccc(CC3SC(=O)NC3=O)cc2)nc1 (stereo not given) | inactive | –
